From PubChem
HT1080 IDH1KD tx = kills HT-1080 cells with IDH1 knockdown. HT-1080 IDH1 knockdown viability, ATP luminescence, 48 h. Potency, µM (series often up to 46.1 µM), without a hit: at the top dose activity, negative = toxicity, hits mostly cytotoxic. 2% of 360,000 active. AID 686971;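 also: potency is read from the fitted curve at half-maximal effect; 0% = DMSO wells and -100% = cell-free medium wells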
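Viability of IDH1-knockdown HT-1080 fibrosarcoma cells was assessed by CellTiter-Glo after 48 h at 37 °C with titrated compound; concentration-effect curves were classified by fit quality and response size.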
IL1B secr inh = inflammasome signaling inhibition, IL-1 beta readout; 4.7% of 360,000 active; activity change, % at 57.5 µM; THP-1 LPS/ATP IL-1B secretion, AlphaLISA, 16 h; stronger effect = lower value; AID 743279; in the data active = activity change below about -50%; inconclusive = mostly about -30% to -49%
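THP-1 cells pretreated 1 hr with compounds (up to 57.5 uM final), then stimulated with LPS (250 ng/mL final) plus ATP (1.25 mM final); secreted IL-1B measured by AlphaLISA after 16 hr, decreased signal indicating inhibition.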
DT40 TDP1 no CPT = qHTS for Inhibitors of human tyrosyl-DNA phosphodiesterase 1 (TDP1): qHTS in cells in absence of CPT; DT40 Tdp1-/- hTDP1 cells, no CPT, ATP luminescence, 48 h; 15% of 420,000 active; Potency, µM (doses to about 46.2 µM), for inactives: top-dose activity change, negative = growth inhibition, actives largely listed as inhibitors; also: potency is read from the fitted curve at half-maximal effect; nearly all actives have a fitted effect of over 55% in size
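Cells were dispensed at 400 per well, compounds added by pin tool, plates incubated ≥48 hr at 37 °C, then CellTiter-Glo added for 30 min at room temperature before luminescence reading. Line: DT40 Tdp1-/- complemented with hTDP1; camptothecin omitted.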
HT1080-NT tox = kills 2HG-producing HT-1080-NT fibrosarcoma cells; HT-1080-NT fibrosarcoma viability, CellTiter-Glo ATP luminescence, 48 h; Potency, µM (series often up to 46.1 µM), for inactives: top-dose activity, negative = less viability, usual class: cytotoxic; 1.6% of 360,000 active; AID 686970;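 also: NT is the 2HG producing partner of a matched IDH1 knockdown line; potency is read from the fitted curve at half-maximal effect; 0% = DMSO-treated cells and -100% = media-only wells without cells; nearly all actives have a fitted effect of over 55% in size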
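Read-out is CellTiter-Glo luminescence after 10 minutes at room temperature, following 48 hours' compound treatment of HT-1080-NT cells (750 cells/well, RPMI, 5% FBS, 37 degrees C).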
ALOX12 inh = inhibitors of human 12S-lipoxygenase ALOX12; P18054; purified 12hLO, xylenol orange hydroperoxide absorbance; Potency, µM (highest dose often 108 µM), inactives show top-dose activity change, negative = inhibition, usual class: inhibitors; 1.1% of 580,000 active; also: potency is read from the fitted curve at half-maximal effect
Target sequence (P18054 whole entry, looked up): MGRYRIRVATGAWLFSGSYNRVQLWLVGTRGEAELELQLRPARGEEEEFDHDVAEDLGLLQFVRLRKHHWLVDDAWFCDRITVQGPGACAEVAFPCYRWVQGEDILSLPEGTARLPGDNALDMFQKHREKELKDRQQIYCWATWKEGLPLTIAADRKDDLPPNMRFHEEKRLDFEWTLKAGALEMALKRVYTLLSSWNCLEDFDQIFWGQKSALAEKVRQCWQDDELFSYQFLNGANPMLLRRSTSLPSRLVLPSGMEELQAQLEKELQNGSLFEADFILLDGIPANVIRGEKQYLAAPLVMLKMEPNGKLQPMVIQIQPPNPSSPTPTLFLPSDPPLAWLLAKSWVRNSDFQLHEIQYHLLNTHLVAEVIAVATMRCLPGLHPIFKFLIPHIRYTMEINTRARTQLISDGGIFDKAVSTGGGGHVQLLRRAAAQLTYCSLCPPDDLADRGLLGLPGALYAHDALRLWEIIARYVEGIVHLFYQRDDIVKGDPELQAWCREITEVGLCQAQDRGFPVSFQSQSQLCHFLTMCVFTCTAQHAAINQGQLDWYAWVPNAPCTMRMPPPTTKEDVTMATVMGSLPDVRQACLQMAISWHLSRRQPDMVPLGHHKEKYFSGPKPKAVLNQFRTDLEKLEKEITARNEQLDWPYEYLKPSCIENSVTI
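Hydroperoxide product was detected by ferrous iron/xylenol orange as the 573 to 405 nm absorbance ratio. Arachidonic acid at 40 uM (final) was turned over for 30 min at room temperature by 150 nM human 12hLO, pH 7.0 Hepes buffer, after 15 min compound preincubation.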
TDP1 cell CPT = growth inhibition of DT40 Tdp1-/-;hTDP1 cells with camptothecin (screen for TDP1 inhibitors); chicken DT40 Tdp1-/-;hTDP1 cells + 20 nM CPT, ATP luminescence, 48 h; Potency, µM (top dose mostly 46.2 µM), without a hit: at the highest dose activity change, negative = growth inhibition, hits mostly inhibitors; 12% of 420,000 active; also: potency is read from the fitted curve at half-maximal effect; nearly all actives have a fitted effect of over 55% in size
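Chicken DT40 Tdp1-/- cells stably complemented with human TDP1 were seeded at 400 cells/well in medium containing 20 nM camptothecin, exposed to pin-transferred compounds, and grown at 37 °C for at least 48 hr. Viability was read as ATP luminescence.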
Numbers without * were called inactive; i = inactive; ? = inconclusive; · = no result shown; [ ] = another dose, or the depositor's remark. The sample as a whole holds a higher share of hits than the screen did. Unless noted, calls follow the shape of the dose curve; as a rule, active = well fitted curve in the direction sought with a large enough effect; inconclusive = small, poorly fitted or top-dose-only effect, or another doubt; inactive = no such curve, though single readings can be large; an effect the other way counts as inactive or inconclusive. Unless noted, % is scaled to controls: 0 for no effect and ±100 for the full control effect.

SMILES	HT1080 IDH1KD tx	IL1B secr inh	DT40 TDP1 no CPT	HT1080-NT tox	ALOX12 inh	TDP1 cell CPT
CCN1CCOC(=O)C1CC(=O)Nc1cccc(OC)c1 (stereo not given)	·	·	20.6µM*	·	-19.2%	5.17µM*
Cn1c(=NC(=O)CS(=O)(=O)c2ccc(F)cc2)sc2ccccc21	-1.7%	-0.1	?	2.0%	-12.3%	-22.3%
CC(=O)N(CCC1(c2ccccc2)CCOC(C)(C)C1)Cc1ccccc1 (stereo not given)	·	·	·	·	9.1%	·
Cc1cc(NCc2ccc(S(N)(=O)=O)cc2)n2nc(C)c(C)c2n1	·	·	·	·	-1.5%	·
Cc1ccsc1/C=C1\Oc2cc(OC(=O)c3cccs3)ccc2C1=O	·	·	·	·	-11.0%	·
COc1ccc(OC)c(C2CC(=O)N(c3ccccc3)C3=C2C(=O)OC3)c1 (stereo not given)	·	·	·	·	3.3%	·
COc1ccccc1OCc1nc(C#N)c(N2CCC(Cc3ccccc3)CC2)o1	·	·	·	·	33.0%	·
Cc1cccn2c(=O)c(/C=C(\C#N)c3nc4ccccc4[nH]3)c(Oc3ccc(C(C)(C)C)cc3)nc12	·	·	-13.7%	·	-5.0%	5.1%
Cc1c2ccncc2cc2c1[nH]c1ccccc12	13µM*	-96.5*	6.51µM*	18.4µM*	0.0%	5.8µM*
CCCOc1ccc(Cn2cnc3ccccc32)cc1	-13.3%	-12.8	13µM*	-6.0%	8.9%	?
O=S(=O)(c1ccccc1)c1nc(-c2ccc(F)cc2)oc1N1CCCCCC1	·	·	14.6µM*	·	-27.3%	18.4µM*
CCOC(=O)C(Cc1ccc(O)cc1)NC(=O)CNC(=O)C1CCCN1C(=O)OC(C)(C)C (stereo not given)	-2.8%	-2.5	?	-3.4%	-6.2%	-21.7%
CCN(CC)C(=O)C1CCCN(C(=O)c2cc(COc3ccc4ncccc4c3)on2)C1 (stereo not given)	-20.2%	-7.0	5.8µM*	-3.1%	-1.5%	16.4µM*
O=C(O)CCCNS(=O)(=O)c1ccc(I)cc1	·	·	·	·	-1.1%	·
COc1ccccc1-n1c(-c2ccccc2)n[nH]c1=S	2.59µM*	20.8	2.3%	?	-30.4%	21.7%
CC[C@]12c3[nH]c4cc(-c5ccco5)ccc4c3CCN1C(=O)[C@@H](CC(=O)NCCC1=CCCCC1)C[C@@H]2C(=O)N1CCN(C(=O)C2CC2)CC1	-19.2%	-50.2*	?	-18.7%	?	?
COc1ccc(-c2cc(=O)c3c(O)cc(O)cc3o2)cc1	-26.3%	?	23.7µM*	-3.4%	-16.3%	?
COc1cc(-c2cnc3c(NC=O)cc(-c4cccc(NC(C)=O)c4)cn23)cc(OC)c1OC	?	157.1	0.517µM*	?	-1.6%	0.517µM*
COc1ccc(Cl)cc1N(CC(=O)NC1CC2CCC1C2)S(=O)(=O)c1ccccc1 (stereo not given)	?	-10.1	?	-26.3%	283.0%	20.6µM*
CCc1nnc(NC(=O)c2nc(S(=O)(=O)Cc3ccc(C)cc3)ncc2Cl)s1	14.6µM*	-102.3*	20.6µM*	18.4µM*	1.5%	16.4µM*
CCCCCCCCN1C(=O)[C@H](CC(=O)N2CCOCC2)C[C@@]2(C(=O)OC)CC(C)(C)CC=C12	?	?	18.4µM*	?	?	20.6µM*
Oc1cccc(C2c3[nH]c4ccccc4c3CCN2Cc2ccoc2)c1 (stereo not given)	-2.9%	-4.4	-24.6%	0.8%	27.8%	-26.3%
O=C(CCc1ccccc1)NC1CCCc2ccccc21 (stereo not given)	-2.5%	6.4	-24.9%	1.5%	-15.8%	?
O=Cc1[nH]c2ccccc2c1N(C(=O)CCl)c1ccccc1	23.1µM*	·	14.6µM*	16.4µM*	24.6%	10.3µM*
CCCCN(CC)CCCNC(=O)c1cc2c(=O)n(C)c3ccccc3c2n1C	-20.7%	-73.0*	?	-4.9%	9.7%[57.4 µM]	?
SMILES	HT1080 IDH1KD tx	IL1B secr inh	DT40 TDP1 no CPT	HT1080-NT tox	ALOX12 inh	TDP1 cell CPT
Nc1nc(NCCN2CCOCC2)nc(NCc2ccccc2)c1[N+](=O)[O-]	-12.9%	-2.4	18.4µM*	-6.3%	-13.4%	?
COc1cc(/C=N/NC(=O)c2ccc3c(c2)OCO3)ccc1O	-6.5%	14.0	25.1%	-11.0%	i	-9.7%
CCc1nc2ccc(C(=O)NCCCn3ccnc3)cn2c1N(CC)Cc1cccc(Br)c1	?	-14.0	?	?	-3.0%	?
O=C(CSc1ccc2ccccc2n1)N/N=C/c1ccc(O)cc1	?	56.4	?	?	11.3%	?
Cn1nnnc1Sc1ncnc2scc(-c3ccsc3)c12	·	·	·	·	-2.7%	·
CCC(=O)Nc1ccc2c(c1)Cc1cc([N+](=O)[O-])ccc1-2	-10.7%	-4.9	6.51µM*	0.4%	-1.8%	?
CCn1cc(CN2CCc3nn(CCOC)c(=O)n3CC2)cn1	·	·	·	·	34.7%	·
Cc1nn(C)c2ncc(C(N)=O)c(Oc3cccnc3)c12	10.9%	-0.5	-23.3%	3.3%	61.1%	2.7%
CCC(CC)NCc1cccnc1Oc1ccccc1	·	·	·	·	42.5%	·
CN(C)c1ccc(C(C(=O)NC2CCCCC2)N(Cc2ccco2)C(=O)c2snc(C(N)=O)c2N)cc1 (stereo not given)	0.4%	-71.8*	9.2µM*	8.4%	-8.4%	?
O=C(NCCCN1CCN(c2ccccc2)CC1)c1ccc2nc(Cc3ccccc3)oc2c1	·	·	8.2µM*	·	?	11.6µM*
Cc1ccc(CNC(=O)COCc2cc(-c3ccc4c(c3)OCO4)on2)cc1	·	·	?	·	-10.1%	?
COc1ccc(N2CC(NC(=O)NCCC(C)C)CC2=O)cc1 (stereo not given)	-4.3%	-64.5*	-20.7%	-0.9%	-9.5%	?
Cc1ccc(CN2C[C@@H]3C(=O)N(CCCN4CCCC4=O)C(=O)[C@@H]3C2)c(C)c1	·	·	·	·	51.4%	·
Cc1ccc(NS(=O)(=O)c2ccc(C(=O)NCCCN3CCCC3=O)cc2)cc1C	-20.6%	1.1	23.1µM*	-16.3%	-29.0%	13µM*
COc1ccc(C(C(=O)NCc2ccccc2)N(C(=O)Cn2nnc3ccccc32)c2ccc(F)cc2)cc1 (stereo not given)	·	·	14.6µM*	·	-22.3%	?
CCCCCC(=O)N1CCC(O)(c2csc(CN(CC)CC)n2)CC1	·	·	·	·	32.6%[176 µM]	·
Cn1c(Cn2nnc3ccccc32)nnc1SCC(=O)Nc1nccs1	14.4%	0.0	-99.9%	-0.4%	-6.4%	-96.1%
Cc1cccc(NC(=O)COC(=O)COc2ccc3ccccc3c2)c1C	·	·	·	·	1.5%	·
CCCOC(=O)c1cccc(Nc2nc(CCC)cc(=O)[nH]2)c1	·	·	14.6µM*	·	-23.9%	16.4µM*
O=C(COc1ccccc1C(=O)OCC(=O)N1CCOCC1)Nc1ccc(Br)cc1	3.4%	·	14.1µM*	0.7%	·	15.8µM*
Cc1cc(C(=O)COc2ncnc3ccccc23)c(C)n1CC(F)(F)F	·	·	·	·	11.5%	·
